Results filed as inconclusive are left out. Activity calls are given as the source filed them. Calls come from the whole dose curve; as a rule, active = well fitted inhibition curve with a large enough effect; inconclusive = small, poorly fitted or top-dose-only effect, or effect the other way; inactive = flat fitted curve, though single readings scatter.
These compounds were tested against ATP-dependent 6-phosphofructokinase (Trypanosoma brucei brucei) (UniProt O15648) (assay: qHTS Assay to Find Inhibitors of T. brucei phosphofructokinase: hit validation (AID 492961;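 note: luminescence reports ADP formed as PFK phosphorylates fructose-6-phosphate with ATP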)). Conditions: T. brucei PFK, ADP-Glo luminescence; series mostly up to 51.4 µM; activity change, negative = inhibition: at the top concentration.
Chain of ATP-dependent 6-phosphofructokinase (Trypanosoma brucei brucei) (O15648 whole entry, looked up): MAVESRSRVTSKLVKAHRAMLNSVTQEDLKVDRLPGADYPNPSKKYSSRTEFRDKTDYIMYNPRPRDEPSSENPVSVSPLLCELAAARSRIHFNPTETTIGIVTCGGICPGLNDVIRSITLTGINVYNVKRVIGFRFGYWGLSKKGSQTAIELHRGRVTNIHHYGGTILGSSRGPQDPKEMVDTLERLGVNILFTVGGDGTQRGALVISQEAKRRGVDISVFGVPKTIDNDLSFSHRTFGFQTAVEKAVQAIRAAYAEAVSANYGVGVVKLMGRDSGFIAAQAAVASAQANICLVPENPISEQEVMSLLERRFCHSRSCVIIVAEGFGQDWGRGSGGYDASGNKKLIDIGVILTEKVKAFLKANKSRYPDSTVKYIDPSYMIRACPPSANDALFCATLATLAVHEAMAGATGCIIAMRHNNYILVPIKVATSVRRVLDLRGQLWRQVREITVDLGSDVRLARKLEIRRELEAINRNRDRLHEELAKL
Procedure, shortened: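 Reaction: 0.1 M triethanolamine pH 8.0, 5 mM MgCl2, F6P 0.5 mM, ATP 0.1 mM, PFK 1.25 nM, 45 min RT. Read-out: ADP-Glo luminescence. Analysis: concentration-response fits, classed by r2 and efficacy.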
In the case of COc1c2occc2c(OC)c2c(=O)cc(C)oc12, the “activity change, negative = inhibition” value is reported as 10.1% [at 24.3 µM] (inactive).
With C#C[C@]1(O)CC[C@H]2[C@@H]3CCc4cc(OC5CCCC5)ccc4[C@H]3CC[C@@]21C the “activity change, negative = inhibition” value was 3.14% (inactive).
CCCCOc1ccc(OCCCN2CCOCC2)cc1 was tested, and the “activity change, negative = inhibition” value was -5.33% [at 24.3 µM] (inactive).
With COc1ccc(CN2CCN(C(c3ccc(F)cc3)c3ccc(F)cc3)CC2)c(OC)c1OC the “activity change, negative = inhibition” value was -0.171% (inactive).
NCCCC[C@H](N[C@@H](CCc1ccccc1)C(=O)O)C(=O)N1CCC[C@H]1C(=O)O was tested, and the “activity change, negative = inhibition” value was 1.35% [at 24.3 µM] (inactive).
For CN1C(CCl)Nc2cc(Cl)c(S(N)(=O)=O)cc2S1(=O)=O (stereo unspecified), the “activity change, negative = inhibition” value was -5.64% (inactive).
For CCCCCCCCCCCCCCCCCC(=O)OCC(O)CO (stereo unspecified), the “activity change, negative = inhibition” value was 15% (inactive).
With Cc1cc(O)c(C(C)C)cc1Cl the “activity change, negative = inhibition” value was -6.06% (inactive).
CCOC(=O)c1cccc(N)c1 was tested, and the “activity change, negative = inhibition” value was -7.68% (inactive).
With CC1=C(C(=O)OC(C)C)C(c2cccc([N+](=O)[O-])c2)C(C(=O)OC2CN(C(c3ccccc3)c3ccccc3)C2)=C(N)N1 (stereo unspecified) the “activity change, negative = inhibition” value was -4.86% (inactive).
CCCCCCCCCCCCCCNCCO was tested, and the “activity change, negative = inhibition” value was 3.03% (inactive).
CC(=O)OCC(=O)NCCCOc1cccc(CN2CCCCC2)c1 was tested, and the “activity change, negative = inhibition” value was -0.4% (inactive).
In the case of CCOC(=O)n1ccn(C)c1=S, the “activity change, negative = inhibition” value is reported as 6.87% [at 24.3 µM] (inactive).
In the case of CCCCCC=CCC=CCCCCCCCC(=O)OCC, the “activity change, negative = inhibition” value is reported as 12.9% (inactive).
CC(Cc1cccc(C(F)(F)F)c1)NCCOC(=O)c1ccccc1 (stereo unspecified) was tested, and the “activity change, negative = inhibition” value was 1.64% (inactive).
In the case of CO/N=C1\CN(c2nc3c(cc2F)c(=O)c(C(=O)O)cn3C2CC2)CC1CN (stereo unspecified), the “activity change, negative = inhibition” value is reported as 1.23% (inactive).
In the case of O=C1[C@H]2CCCC[C@H]2C(=O)N1CCCCN1CCN(c2nsc3ccccc23)CC1, the “activity change, negative = inhibition” value is reported as 10.9% (inactive).
With Cc1c(N(C)CS(=O)(=O)O)c(=O)n(-c2ccccc2)n1C the “activity change, negative = inhibition” value was -4.65% [at 24.3 µM] (inactive).
In the case of CCN1CCCC1=O, the “activity change, negative = inhibition” value is reported as 5.29% (inactive).
For CCOC(=O)OC(C)OC1=C(C(=O)Nc2ccccn2)N(C)S(=O)(=O)c2ccccc21 (stereo unspecified), the “activity change, negative = inhibition” value was 10.3% (inactive).
With O=C(CCCN1CCC(O)(c2ccc(Br)cc2)CC1)c1ccc(F)cc1 the “activity change, negative = inhibition” value was 4.06% [at 24.3 µM] (inactive).
For Cc1c(C)n(Cc2ccccc2)c2ccc(C(=O)OCCN(C)C)cc12, the “activity change, negative = inhibition” value was -5.3% (inactive).
For CC(C)COC(=O)c1ccc(N)cc1, the “activity change, negative = inhibition” value was -2.75% (inactive).
With NC(CS)C(=O)O (stereo unspecified) the “activity change, negative = inhibition” value was 3.22% (inactive).
For C[C@]12CCC(=O)C=C1CC[C@H]1[C@@H]3CC[C@](O)(C(=O)CO)[C@@]3(C)C[C@H](O)[C@@]12F, the “activity change, negative = inhibition” value was -4.3% (inactive).
CCCCOc1ccc(C(=O)CCN2CCCCC2)cc1 was tested, and the “activity change, negative = inhibition” value was 13.4% [at 24.3 µM] (inactive).
O=S1(=O)c2cccc3cccc(c23)N1CCCN1CCN(c2ccc(F)cc2)CC1 was tested, and the “activity change, negative = inhibition” value was -1.05% (inactive).
In the case of COc1cc2c(cc1OC)C(C(C(=O)N(CCc1ccc(OC)c(OC)c1OC)CCc1ccc(OC)c(OC)c1OC)c1ccccc1)=NCC2 (stereo unspecified), the “activity change, negative = inhibition” value is reported as -1% (inactive).
In the case of CC(C)(C)CC(C)(C)c1ccc(O)c(Cc2ccc(Cl)cc2Cl)c1, the “activity change, negative = inhibition” value is reported as 0% (inactive).
In the case of C#C[C@]1(OC(C)=O)CC[C@H]2[C@@H]3CCC4=C[C@@H](OC(C)=O)CC[C@@H]4[C@H]3CC[C@@]21C, the “activity change, negative = inhibition” value is reported as 4.16% (inactive).
CCOc1ccc(Cc2nccc3cc(OCC)c(OCC)cc23)cc1OCC was tested, and the “activity change, negative = inhibition” value was 0.545% [at 24.3 µM] (inactive).
With CCN(CC)CCOc1ccc(C(O)(Cc2ccc(Cl)cc2)c2ccc(C)cc2)cc1 (stereo unspecified) the “activity change, negative = inhibition” value was 4.95% (inactive).
In the case of CCCCCCC[N+](CC)(CC)CCCCc1ccc(Cl)cc1, the “activity change, negative = inhibition” value is reported as -4.84% [at 24.3 µM] (inactive).
In the case of OCc1ccccc1O, the “activity change, negative = inhibition” value is reported as -0.845% (inactive).
With CCCCc1nc(Cl)c(CO)n1Cc1ccc(-c2ccccc2-c2nn[nH]n2)cc1 the “activity change, negative = inhibition” value was 9.95% (inactive).
For C[C@H]1[C@H](NC(=O)/C(=N/OC(C)(C)C(=O)O)c2csc(N)n2)C(=O)N1S(=O)(=O)O (stereo in doubt), the “activity change, negative = inhibition” value was 0.898% [at 24.3 µM] (inactive).

Reference: PubChem BioAssay (NCATS)
% is set by controls: 0 for no effect and ±100 for the full control effect.
